Results on 36 compounds are retold here after PubChem BioAssay.

Each structure is given as a SMILES string.

The assay is described as follows: Plasmodium falciparum growth inhibition, primary screen, strain 3D7, DAPI fluorescence, 100 nL (AID 1184).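 Note: parasites grown inside human red blood cells in medium with human serum.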 To be noted: P. falciparum 3D7 growth, 3 d, higher = more signal.
Compound `N#Cc1ccc(NN2C(C(O)c3ccccc3)C=CC3C(=O)N(c4ccccc4)C(=O)C32)cc1` (stereo unspecified) came in with a z-score of 0.635. The compound `O=C(NCc1ccccc1)[C@]1(Cc2ccccc2)N=C(c2ccc(OCCCO)cc2)O[C@@H]1c1ccccc1` yielded a z-score of -2.18.

`CC(C)CCC[C@@H](C)[C@H]1CC[C@@]2(C)C3=C(CC[C@]12C)[C@@]1(C)CC[C@H](OC(=O)C(C)(C)C)C(C)(C)C1CC3` (stereo partly specified): the z-score is -1.29.

Consider `NC(=O)NCC#Cc1ccc2c(c1)[C@]1(C(=O)N2)[C@H](c2ccc(OCCO)cc2)N2[C@H](c3ccccc3)[C@H](c3ccccc3)OC(=O)[C@H]2[C@@H]1C(=O)N1CCCCCCC1`, for which the z-score is -0.765. In the case of `[N-]=[N+]=Nc1ccccc1[C@H]1OC(c2ccc(OCCCO)cc2)=N[C@@]1(Cc1ccccc1)C(=O)NCc1ccccc1`, the z-score was -2.24. In turn, `COCCOC(=O)N1C(=O)[C@@]2(c3cc(C#CCC(C(=O)OC)C(=O)OC)ccc31)[C@H](C(=O)N1CCCCCCC1)[C@H]1C(=O)O[C@H](c3ccccc3)[C@H](c3ccccc3)N1[C@@H]2c1ccc(O)cc1` gave a z-score of -2.22. For `C=CC[C@]1(C(=O)NCC(O)CO)N=C(c2ccc(OCCCO)cc2)O[C@H]1c1ccccc1N=[N+]=[N-]` (stereo partly specified), the z-score was -2.3. Turning to `O=C(Nc1cc(Br)ccc1C(=O)NCc1cccc(O)c1)c1ccccc1`, the z-score is -0.64. In turn, `CC1CC/C=C\[C@H]2OC34C=CCN(c5ccc(Cl)cc5)C(=O)[C@H]3N(C(CO)C(C)C)C(=O)[C@]4(C)C2C(=O)O1` (stereo partly specified) yielded a z-score of -0.0809. `CC1=C2[C@@H](CCc3ccccc3)OB(O)C[C@@H]2[C@@H]2C(=O)C=CC(=O)[C@@H]2C1`: the z-score is -1.15. Compound `[N-]=[N+]=NCc1ccccc1C[C@]1(C(=O)NCCN2CCOCC2)COC(c2ccc(OCCCO)cc2)=N1` gave a z-score of -2.09.

Turning to `COc1ccc(CCNC(=O)[C@@H]2c3ccccc3C(=O)N(Cc3ccccc3)[C@H]2c2ccc(CO)cc2)cc1`, the z-score was -1.08.

Compound `C=CC[C@@]1(C(=O)NCC(O)CO)N=C(c2ccc(OCCCO)cc2)O[C@@H]1c1ccccc1` (stereo partly specified) returned a z-score of -0.869.

With `CO[C@H]1O[C@H](CO)[C@@H](OC(=O)Nc2cccc(F)c2)[C@H](OC(=O)Nc2ccc3c(c2)OCO3)[C@H]1OC(=O)Nc1ccc2c(c1)OCO2`, the z-score is -1.34. With `COc1ccc(C#Cc2ccc3c(c2)[C@]2(C(=O)N3)[C@H](c3ccc(OCCO)cc3)N3[C@H](c4ccccc4)[C@H](c4ccccc4)OC(=O)[C@H]3[C@@H]2C(=O)N2CCN(c3ncccn3)CC2)cc1`, the z-score is -1.31. `COCC(=C=CC[C@@H](O)c1ccccc1OCCO)C[C@@H](O)c1ccccn1` came in with a z-score of -0.991. The same measure for `CCCN1C(=O)[C@@]2(Cc3ccccc3)N=C(c3ccc(OCCCO)cc3)O[C@H]2c2ccccc21`: -2.38; for `NC(=O)NCC#Cc1ccc2c(c1)[C@]1(C(=O)N2)[C@H](c2ccc(OCCO)cc2)N2[C@H](c3ccccc3)[C@H](c3ccccc3)OC(=O)[C@H]2[C@@H]1C(=O)N1CCN(c2ncccn2)CC1`: 0.149; for `C=CCC(OC(C)=O)[C@@H]1[C@@H](N(Cc2cccc3ccccc23)C(=O)c2ccc(C)cc2)c2cc(OCCCO)ccc2N1C(=O)c1ccc2ccccc2c1` (stereo partly specified): -2.2. Under `COc1ccc([Si](C)(C)[C@@H]2[C@@H](CC(=O)N(CCO)Cc3ccccc3)O[C@]3(C(=O)N(Cc4ccc(N5CCOC5=O)cc4)c4ccccc43)[C@H]2C)cc1` stands -0.352. Turning to `COc1ccccc1CN1C(=O)c2ccccc2[C@](Cc2ccccc2I)(C(=O)NCCN2CCOCC2)[C@@H]1c1ccc(CO)cc1`, the z-score is -2.26.

Consider `CN(C)CCCN1C(=O)[C@@]2(Cc3ccccc31)c1ccccc1C(=O)N(Cc1ccccc1)[C@H]2c1ccc(CO)cc1`, for which the z-score was -1.47. As to `Cc1ccc(S[C@]2(C(=O)O)CC(=O)N(Cc3ccccc3C(F)(F)F)[C@@H]2c2ccc(CO)cc2)cc1`, the z-score was 0.212. On to `CCOC(=O)C1=CC[C@@H](c2ccccc2)N(S(=O)(=O)c2ccc(C)cc2)[C@H]1C=C(C)C`, for which the z-score was -2.17. Take `COCCOC(=O)N1C(=O)[C@@]2(c3cc(C#CCNC(N)=O)ccc31)[C@H](C(=O)N1CCCCCCC1)[C@H]1C(=O)O[C@H](c3ccccc3)[C@H](c3ccccc3)N1[C@@H]2c1ccc(OCCO)cc1`: the z-score was -1.77. Under `CC(C)CNC(=O)[C@@]1(C)c2ccccc2C(=O)N(Cc2ccccc2)[C@H]1c1ccc(CO)cc1` stands 0.301. `C=CCC(OC(C)=O)[C@@H]1[C@@H](N(Cc2ccc(-c3ccccc3)cc2)C(=O)c2cccc3ccccc23)c2cc(OCCCO)ccc2N1C(=O)c1ccc2ccccc2n1` (stereo partly specified) had a z-score of -0.714.

In turn, `COc1ccc([Si](C)(C)[C@@H]2[C@@H](CCO)O[C@]3(C(=O)N(Cc4ccccc4)c4ccc(N5C(=O)COc6ccccc65)cc43)[C@H]2C)cc1` had a z-score of -2.82. The compound `C=C(COC)/C(=C/C[C@@H](OC(=O)c1ccncc1)c1cccc(OCCO)c1)c1cc(C(=O)OC)ccc1OC` yielded a z-score of -2.38.

`O=C1NC(=O)C2C1C=CC(C(O)c1ccc3c(c1)OCO3)N2Nc1ccc(Cl)cc1Cl` (stereo unspecified) registered a z-score of 0.576. On to `[N-]=[N+]=NCc1ccccc1C[C@@]1(C(=O)NCCN2CCOCC2)N=C(c2ccc(OCCCO)cc2)O[C@@H]1c1ccccc1CN=[N+]=[N-]`, for which the z-score is -2.22. The same measure for `C[N+](C)(C)CCCCCCNC(=O)[C@@H]1C[C@@H]2C(=O)NCC(=O)N2[C@@H]1c1ccc(O)cc1`: 0.627; for `COC(=O)[C@@]1(Cc2ccccc2N=[N+]=[N-])N=C(c2ccc(OCCCO)cc2)O[C@H]1c1ccccc1`: -1.85. Under `COCCOC(=O)N1C(=O)[C@@]2(c3cc(C#Cc4ccc(OC)cc4)ccc31)[C@H](C(=O)N1CCc3cc(OC)c(OC)cc3C1)[C@H]1C(=O)O[C@H](c3ccccc3)[C@H](c3ccccc3)N1[C@@H]2c1ccc(OCCO)cc1` stands -2.22.

Regarding `O=C1O[C@H](c2ccccc2)[C@H](c2ccccc2)N2[C@H]1[C@@H](C(=O)N1CCCCCCC1)[C@]1(C(=O)Nc3ccc(C#CCCO)cc31)[C@H]2c1ccc(OCCO)cc1`, the z-score is -1.98. `CCCC[C@H]1OB(O)C[C@H]2C1=C(COc1ccccc1)Cn1c(=O)n(-c3ccccc3)c(=O)n12` registered a z-score of -0.902.
